39 molecules from the supplement of paper PMC12669032 can be followed below.

Unmarked numbers belong to inactive results.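 The calls were made as follows: active = AUC reduced over 20% with Padj below 0.05 in at least 2 of 3 replicates; inactive = otherwise.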

The first assay deals with Bifidobacterium longum subsp. longum. Description: growth AUC relative to DMSO control (median of replicates) (fraction); higher = more growth (less inhibition), active = hit call of the paper. Conditions: 20 µM; 24 h. In short, it runs like this: (§1)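 Hourly OD600 readings over 24 h tracked anaerobic gut bacterial monocultures grown at 37 °C in mGAM from OD600 0.05 with 20 µM compound (1% DMSO). After the minimum OD was set to 0, area under the growth curve was normalised to the plate median of solvent-only wells, or to row and column medians on the industrial chemical plate. Values are medians of three biological replicates grown on separate days.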
`COP(=O)(OC)SCn1c(=O)oc2cc(Cl)cnc21`: the “growth AUC” value was 1.01.
As for `COC(=O)Nc1nc2ccccc2[nH]1`, the “growth AUC” value was 1.01.
Turning to `S=C1NCCN1`, the “growth AUC” value was 0.947.
For the molecule `O=c1[nH]c(Cl)c(Cl)cc1Cl`, the “growth AUC” value was 0.981.
Regarding `Cc1cccc(C)c1N`, the “growth AUC” value was 1.04.
As for `COP(=O)(OC)Oc1ccc([N+](=O)[O-])cc1`, the “growth AUC” value is 1.07.
For the molecule `CCOP(=S)(OCC)Oc1ccc2c(C)c(Cl)c(=O)oc2c1`, the “growth AUC” value was 0.968.
With `Clc1cc(Cl)c(Cl)cc1Cl`, the “growth AUC” value was 1.07.
Same read-out and setting: the same measure for `CCN(CC)c1c([N+](=O)[O-])cc(C(F)(F)F)c(N)c1[N+](=O)[O-]`: 0.913; for `C[C@@H](Oc1ccc(Oc2ccc(C(F)(F)F)cn2)cc1)C(=O)O`: 0.985.
On the same count and under the same terms, the same measure for `CCOP(=S)(Oc1cnc(C(C)(C)C)nc1)OC(C)C` (stereo unspecified): 0.97; for `Oc1ccc(C(c2ccc(O)cc2)(C(F)(F)F)C(F)(F)F)cc1`: 0.924.

In another assay the test system is Clostridium difficile. The description is as above. Conditions: 20 µM; 24 h. In short, it runs like this:
as §1
With `CCCSC(=O)N(CCC)CCC`, the “growth AUC” value is 1.01.
For `CCOP(=S)(OCC)SCCSCC`, the “growth AUC” value is 0.977.
As for `Nc1c(Cl)c(Cl)c(Cl)c(Cl)c1Cl`, the “growth AUC” value was 0.988.
With `N#Cc1c(Cl)cccc1Cl`, the “growth AUC” value is 1.01.
For `CC(CCl)OP(=O)(OC(C)CCl)OC(C)CCl` (mixture of isomers), the “growth AUC” value is 1.02.
`CNC(=O)/C(=N/OC)c1ccccc1Oc1ccccc1`: the “growth AUC” value was 1.
Turning to `Clc1c(Cl)c(Cl)c(Cl)c(Cl)c1Cl`, the “growth AUC” value is 1.
With `C#CC(C)(C)NC(=O)c1cc(Cl)cc(Cl)c1`, the “growth AUC” value was 0.948.
For the molecule `CNC(=O)Oc1cc(C)c(SC)c(C)c1`, the “growth AUC” value was 1.01.
On to `C[N+](C)(C)CCCl.[Cl-]`, for which the “growth AUC” value is 1.
Same read-out and setting: the same measure for `CC(C)(C)c1cc([N+](=O)[O-])cc([N+](=O)[O-])c1O`: 0.885.
For `CCOP(=S)(OCC)SCSc1ccc(Cl)cc1`, the “growth AUC” value is 1.
As for `O=S(=O)(c1ccc(Cl)cc1)c1cc(Cl)c(Cl)cc1Cl`, the “growth AUC” value is 0.963.
Consider `CCOCCN(C(=O)CCl)C(=C(C)C)c1ccccc1`, for which the “growth AUC” value was 0.954.
Consider `CC(C)(O)C(Cl)(Cl)Cl.CC(C)(O)C(Cl)(Cl)Cl.O`, for which the “growth AUC” value is 1.03.
Regarding `Nc1cnn(-c2ccccc2)c(=O)c1Cl`, the “growth AUC” value was 1.03.
On to `CC(C)=CC1C(C(=O)OCN2C(=O)C3=C(CCCC3)C2=O)C1(C)C` (stereo unspecified), for which the “growth AUC” value was 0.959.
Same read-out and setting: the figure for `O=P(OCCCl)(OCCCl)OCCCl` is 0.963.
As to `COCc1c(F)c(F)c(COC(=O)[C@@H]2[C@@H](C=C(Cl)Cl)C2(C)C)c(F)c1F`, the “growth AUC” value was 0.994.
As to `ClC1C(Cl)C(Cl)C(Cl)C(Cl)C1Cl` (mixture of isomers), the “growth AUC” value was 0.982.
The same measure, in the same setting: the same measure for `O=C(O)C1(O)c2ccccc2-c2ccc(Cl)cc21` (stereo unspecified): 0.993.
In the case of `CCC(CC)Nc1c([N+](=O)[O-])cc(C)c(C)c1[N+](=O)[O-]`, the “growth AUC” value was 0.962.
On to `CC(C)(C)c1ccc(CCOc2ncnc3ccccc23)cc1`, for which the “growth AUC” value was 0.98.
Regarding `CCC(C)(NC(=O)c1cc(Cl)c(C)c(Cl)c1)C(=O)CCl` (stereo unspecified), the “growth AUC” value was 0.496 (active).
With `COc1ccc(/C(=C/C(=O)N2CCOCC2)c2ccc(Cl)cc2)cc1OC`, the “growth AUC” value was 0.932.
For the molecule `CNC(=O)Oc1cccc2c1OC(C)(C)C2=O`, the “growth AUC” value was 1.01.
Same read-out and setting: the same measure for `c1coc(-c2nc3ccccc3[nH]2)c1`: 0.971.
Still for that read-out and setting: the same measure for `COP(=O)(OC)SCn1c(=O)oc2cc(Cl)cnc21`: 1; for `COC(=O)Nc1nc2ccccc2[nH]1`: 1.06.
On the same count and under the same terms, the figure for `S=C1NCCN1` is 1.05.
As for `O=c1[nH]c(Cl)c(Cl)cc1Cl`, the “growth AUC” value is 0.95.
As for `Cc1cccc(C)c1N`, the “growth AUC” value was 0.997.
In the case of `COP(=O)(OC)Oc1ccc([N+](=O)[O-])cc1`, the “growth AUC” value is 1.04.
In the case of `CCOP(=S)(OCC)Oc1ccc2c(C)c(Cl)c(=O)oc2c1`, the “growth AUC” value is 1.
As for `Clc1cc(Cl)c(Cl)cc1Cl`, the “growth AUC” value was 0.98.
Turning to `CCN(CC)c1c([N+](=O)[O-])cc(C(F)(F)F)c(N)c1[N+](=O)[O-]`, the “growth AUC” value is 1.
`C[C@@H](Oc1ccc(Oc2ccc(C(F)(F)F)cn2)cc1)C(=O)O`: the “growth AUC” value is 1.02.
Still for that read-out and setting: the figure for `CCOP(=S)(Oc1cnc(C(C)(C)C)nc1)OC(C)C` (stereo unspecified) is 1; for `Oc1ccc(C(c2ccc(O)cc2)(C(F)(F)F)C(F)(F)F)cc1` it is 0.966.
